According to the supplement of paper PMC12632987:
The full ranking holds about 4,500 sequences; the median of “median log2 fold change of GCK-ALFA target abundance (FLAG IP / Myc IP barcode read proportion)” is about 0.078, and the lowest 2% start at about -0.6. This excerpt belongs to a sample that is enriched for the lowest values.

B1: GBRAP_35_5623 (protein)
chain: NTDKEIAEAVVAVLEDTLLAKDTVPADTFIDTAIKVARLGIEVAKELKEYKENAKKILEAVEKLLKAAKERAKETGAPEEKLKEIEKLLKEVEELKKKLE
B2: GBRAP_11_2643 (protein)
chain: KKEKLKKAAELAKKAIEALKKLLEEGVDNEELRKKIEELLEELSKLVKEYADESLKKLVEIAKELWKKSLEDPENAEEYVKNLLAALRVLSAELEEEIEE
B3: GBRAP_160_4726 (protein)
chain: SERIREFVERFEERFLETIEATEDESKEEQAAMFRGTAGEILMEALEEPFLSDEMEDVVAEELDALVAELEANWDASKEEKKAIVREHMERLRERLLALA
B4: GBRAP_160_4491 (protein)
chain: SAKVEEAKKEVKAIVDDAVDAIAEAPADQRAAIARAYAGDIVQTLLELGVVTDEQAETVLDTAEAGLAAVVAASAAGAAAAAAAAAALVATLNDMIKKFS
B5: GBRAP_14_3817 (protein)
chain: MEELKKKIKEILDDLYEELVEDIGLDEEKVKKLIDKALEEIFKALDDPEGSEEKIKEIMEKLKKEIEKLAAELGADEAAAARALVTDAEYEIDEAIEEAK
B6: GBRAP_160_4228 (protein)
chain: METVEKIVEIFRETFLEALELIEGESEEERRVILDVAVGEIILEVEEIEEATDEMVEIVDERAEKLAERLLAARDASREERRALVEEEAKKLREELEKLA
B7: GBRAP_52_6106 (protein)
chain: ARARVRALVEEALALVRAGREEEARALLEAFARTANEEELELFAEALAELAREAAPEDLDAVWRLAEMAAEALEAAGWPDVLVDDLLARVAAALYERELK
B8: GBRAP_160_4092 (protein)
chain: SEEIEKLIEEIDELRDETKEMIKGESREERATIIRGFGGEVIMLLFESGIVSEEVEDLADELFDELVATVEANPELTEEEIFALIDETVDEIKEAIKEDH
B9: GBRAP_80_6797 (protein)
chain: AAAALAAALAALAEVDAELAARVAAIVATARALGVSDADLADFVAAVLELAKADKEEAAALVDETEALLAEEAARGDTANATAVIRVHAGDALLAVEELE
B10: GBRAP_160_3998 (protein)
chain: SEKLAALKAEIAAILAETLELARGEDAAERLAVVRVMGGQILLTLEESGIVSDEALAAVDAILDATAAEVAANPDLTDAELAALLDATLARINAVLEEHS
B11: GBRAP_11_2747 (protein)
chain: KKEKLKEIAKAAEKLAKLLEELIKEGVDNEELLKEAEKALKELKKLVEEYGDESLKKLVEIIEEEFKKAKEDPENALKYLQNALAAARVLAGQVLLDIEE
B12: GBRAP_184_5076 (protein)
chain: AVLEETLRVEDLEEARARLAALRERVADFRGTLVVLVEMPEFERETARAVLEGLAAMKAAGYVTDVTVGFDAPLTEEQVDFVVDTADALGVKVTLALPEE
B13: GBRAP_35_5513 (protein)
chain: SSIDTETEMLVSTLEDATLAVEDLDPETLKKIVESLAELAREFILQNKNDLEALKRVKEELEKLAEALRKRGLDDPLIKEALEKVEEVIKLAEEEIKKIE
B14: GBRAP_160_4713 (protein)
chain: SETAEERKKYVDEEFERAKKLIEGETIEQRAIIVEGTVGEIIMEFVEDEKATDELIDEVIEIGDELVKTILENPNLTLEEIKELIDEAREKMKEAIDKHL
B15: GBRAP_78_6743 (protein)
chain: KAEEVIDETIETLNEALKALSSKPIEEVGDAMLHLLDASEALIEAEEEGFPLEYIEEAARHLAAAIAEIEAKGIELPAEIMAALKASLEALKALAAEKKA
B16: GBRAP_128_3161 (protein)
chain: AVEEAKKKTKELMEKIKNSSLEEVEKLAKELVEMMKTASDEEVEAMAEVILEELPKLSAEKLEILADVLEEKMPELSPFGQNQAADVLVEALNEAEELEE
B17: GBRAP_78_6611 (protein)
chain: ETKEKILKLLEEAEELAREVRKLAPEVAEQAAELEVLLGTAIYMVDTGSESKEEILETLEEAEKAAKELKKLVEGLAEEVQKLVKEALEKIKEAIKLLKE
B18: GBRAP_160_4329 (protein)
chain: SEEFEKLIEFIDEEFEETKELIKGLSLEQVKVLIEGTFGEIIMEMSENESISDELVDFVVAERDALLATLDANPDLSEEEIKALIDEARERIKEALKKEA
B19: GBRAP_125_3108 (protein)
chain: SEEEILEALKRLAKALGFSEEEAEEAAELARKFSVKQTLYALFLAEGEEELADLVEKLTEEQAKRALLKLAKWLEENPNATKEEVLEQAKKILEEELAKQ
B20: GBRAP_125_3105 (protein)
chain: MEEEILEALKLLAKALGFDDEDAEEAARLAREFSVKMTLYALLKAEGEEELADLVEKLTEEQAKKVLLKVAEWLKKNPNATKEEVLKKLKEVILEELEKA
B21: GBRAP_9_7175 (protein)
chain: LKEAAKKAIEGLKEAKEFALEVVPEEKKEEINAAFDELIETVKKMQADDSVTKEEFRETLEKGFDKIIELAKKNLDPEIAAIVETELLTIKAEVDELLDE
B22: GBRAP_160_3978 (protein)
chain: SEEIEKLKKEIKELAEEAKELIEGESYEERLTIVRVMFGEILMLLMSNENVSDETEEEVAKVGDETIAYLEANPDLTEEEIKELIKEAEKKIFEILEKNE
B23: GBRAP_160_4224 (protein)
chain: METVEKLVKIFRENFEEALELIEGESLEEQKVILDVAAGEVILEAEEIEEATEEMVEIVDKKAEEAREELLEAREASKEEKRKLIEEHAEKLRKELEKVA
B24: GBRAP_74_6499 (protein)
chain: SAATEAAAEEFAALLRAGASYEELMAHLAKMNVEALNAAVIKATEVARANADELTEEQIDALAELADRVFAESEDPEAIKAAGELVKILYERELRLEAER
B25: GBRAP_74_6501 (protein)
chain: AAADEAAAEEFAELLRRGASYEELMAHIAEMNVAALDLAVIKATEEARENAEKLTEEQIDALAELADRVFAESENPEAIAAAGELVKILYETEERRRAEE
B26: GBRAP_26_5460 (protein)
chain: MEEAERAAEAEVRAIAARLPDPRVAAAVVAEFSTELLEAEEAIENGEDPKEAFRKAREEFLAEARELMEEAGLSPEEIAAFEAELSAVFDKLEAEVLAEL
B27: GBRAP_52_6294 (protein)
chain: SMEEVEKKAKEIVELVKEGKLEEAIELAKKFVEENSLEEALELGKLLIEKIEELTPEEAELMLEVIEALAEEIEKEFGAEEEADILEAEAAAAAYKVLQK
B28: GBRAP_160_4717 (protein)
chain: SETAEKLKEYVDEEFDEAEELMKGESIEQRAIILEGTVGEIIMELFENPDASDELIDEVLKIGDEAVATLKANPDLSDEEIEELLDEARDKMKEAIDKHL
B29: GBRAP_137_3636 (protein)
chain: PNVTITTKTEDDLVEINIEFDDPELAEEVAELIEDVAHKHGALALSIEINEDGTLDATIWVPKEKAQALLDALIKALKEKFNATVTVIDEDTGEVKTIKA

Each binder was assayed against GABARAP, O95166 (assay: median log2 fold change of GCK-ALFA target abundance (FLAG IP / Myc IP barcode read proportion) (log2 ratio); each designed protein is fused to an ALFA-tag nanobody in HEK293 cells to bring the named protein to FLAG-tagged glucokinase (GCK); Myc marks an untargeted standard; higher = target protein stabilised (more abundant)). Conditions: target protein: 3xFLAG-MCP-GCK-ALFA reporter; HEK293 landing pad (RPLP).
Chain of GABARAP, O95166 (O95166 whole entry, the tested form may be a part): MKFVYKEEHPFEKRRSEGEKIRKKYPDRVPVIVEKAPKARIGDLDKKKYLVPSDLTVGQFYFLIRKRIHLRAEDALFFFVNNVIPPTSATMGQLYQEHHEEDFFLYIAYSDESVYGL
How it was run: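 Binders fused to an ALFA nanobody were recombined as a library into HEK293 landing-pad cells, which were induced with 2 μg mL^−1 doxycycline and then transfected to express a FLAG-tagged target and a Myc-tagged standard. After 48 h, circular RNA barcodes recovered by anti-FLAG and anti-Myc immunoprecipitation of lysates were reverse transcribed, amplified and sequenced. Each binder's target abundance is the median log2 ratio of FLAG to Myc barcode read proportions, from barcodes present at ≥10^−7 in both replicates, binders carrying ≥3 barcodes per replicate, a 10^−6 pseudocount and pooled replicates.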

Binder	median log2 fold change
B1	-0.669
B2	0.271
B3	0.0951
B4	-1.1
B5	-0.057
B6	-0.393
B7	-0.266
B8	-0.649
B9	-0.147
B10	-0.533
B11	-0.119
B12	0.0481
B13	0.222
B14	-0.628
B15	-0.0804
B16	0.0696
B17	0.172
B18	-0.22
B19	-0.437
B20	-0.694
B21	0.286
B22	0.206
B23	-0.617
B24	-0.772
B25	0.0485
B26	0.197
B27	0.0653
B28	-0.000956
B29	-0.117
